Active and inactive are the calls of the source. The calls were made as follows: active = hit-call score of the fitted dose curve at least 0.9, where 1 is the maximum; inactive = score below 0.9.
Biological target: Transcription factor Sp1 (Homo sapiens) (UniProt P08047)
Assay: ATG_Sp1_CIS: Attagene CIS-FACTORIAL HepG2 Assay for human Specificity Protein 1 (Sp1) (AID 2282961)
Settings: HepG2 Sp1 cis-reporter transcription, actives raise or lower the signal
Outline: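 Read-out: fluorescence of 6-FAM-labeled, HpaI-digested RT-PCR products separated by capillary electrophoresis. HepG2 cells carried transfected cis-element reporter units and were exposed to chemicals for 24 h; gain or loss of signal fitted relative to DMSO.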

Sequence of Transcription factor Sp1 (Homo sapiens) (P08047 whole entry, looked up): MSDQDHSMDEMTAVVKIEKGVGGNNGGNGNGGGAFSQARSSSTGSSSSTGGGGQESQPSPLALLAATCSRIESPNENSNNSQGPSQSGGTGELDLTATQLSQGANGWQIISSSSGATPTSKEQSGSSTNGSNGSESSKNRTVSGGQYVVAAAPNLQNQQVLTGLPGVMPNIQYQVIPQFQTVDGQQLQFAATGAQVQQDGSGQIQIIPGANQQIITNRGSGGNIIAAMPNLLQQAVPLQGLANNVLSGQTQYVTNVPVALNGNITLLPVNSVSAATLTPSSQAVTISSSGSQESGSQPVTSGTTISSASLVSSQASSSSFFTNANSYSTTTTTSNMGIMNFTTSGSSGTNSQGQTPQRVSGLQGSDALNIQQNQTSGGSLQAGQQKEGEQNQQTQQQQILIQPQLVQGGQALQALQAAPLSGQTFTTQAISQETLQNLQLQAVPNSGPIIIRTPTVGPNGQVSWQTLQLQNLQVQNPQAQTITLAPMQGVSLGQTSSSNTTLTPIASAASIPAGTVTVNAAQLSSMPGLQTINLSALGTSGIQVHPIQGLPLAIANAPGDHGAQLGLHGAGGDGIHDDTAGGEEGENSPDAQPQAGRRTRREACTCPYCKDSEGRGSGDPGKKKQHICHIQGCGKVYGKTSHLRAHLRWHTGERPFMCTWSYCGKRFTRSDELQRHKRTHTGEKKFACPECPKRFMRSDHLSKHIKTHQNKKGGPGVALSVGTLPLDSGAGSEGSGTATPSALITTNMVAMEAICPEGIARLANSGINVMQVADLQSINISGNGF

Row | SMILES | outcome | AC50
1 | CNC(=C[N+](=O)[O-])NCCSCc1csc(CN(C)C)n1 | inactive | 
2 | O=C1CCCCCCCCCCCCCC1 |  | 47.6 µM (active)
3 | CCCC(=O)OC/C=C(\C)CCC=C(C)C | inactive | 
4 | COC(=O)c1ccccc1 | inactive | 
5 | O=C(O)/C=C/C(=O)O | inactive | 
6 | O=S(=O)(O)c1cccc2ccccc12 | inactive | 
7 | C=CCOCC(CC)(CO)COCC=C | inactive | 
8 | CN1CCCC1 | inactive | 
9 | CCO[Si](CCCN)(OCC)OCC | inactive | 
10 | CCCCCCC1CCC(=O)O1 (stereo not given) | inactive | 
11 | O=[N+]([O-])c1ccccc1C(F)(F)F | inactive | 
12 | COc1cccc(OC)c1C(=O)O | inactive | 
13 | CCCCCC1CCCC(=O)O1 (stereo not given) | inactive | 
14 | COC(=O)[C@]1(C)CCC[C@@]2(C)[C@H]1CC=C1C=C(C(C)C)CC[C@@H]12 | inactive | 
15 | Cc1cc2nc3c(=O)[nH]c(=O)nc-3n(C[C@H](O)[C@H](O)[C@H](O)CO)c2cc1C | inactive | 
16 | Cc1cc(-n2nc3ccc(Cl)cc3n2)c(O)c(C(C)(C)C)c1 | inactive | 
17 | O=C(OCc1ccccc1)c1ccccc1 | inactive | 
18 | c1ccc(CNc2ncnc3nc[nH]c23)cc1 | inactive | 
19 | CC(=O)Nc1c(I)c(NC(C)=O)c(I)c(C(=O)O)c1I | inactive | 
20 | CC(C)=CCOC(=O)c1ccccc1 | inactive | 
21 | Oc1cccc2ccccc12 | inactive | 
22 | C=CN1CCCCCC1=O | inactive | 
23 | CN(C)c1ccc(C(c2ccccc2)c2ccc(N(C)C)cc2)cc1 | inactive | 
24 | c1ccc2c(c1)Oc1ccccc1S2 |  | 155 µM (active)
25 | CCCCCC[C@@H](O)C/C=C\CCCCCCCC(=O)O | inactive | 
26 | CC[N+](CC)(CC(=O)Nc1c(C)cccc1C)Cc1ccccc1 (tested in a mixture with another compound) | inactive | 

Test system: not listed separately
Assay: ATG_SREBP_CIS: Attagene CIS-FACTORIAL HepG2 Assay for human Sterol Regulatory Element Binding (SREBP) (AID 2282962)
Settings: HepG2 Attagene cis-factorial SREBP reporter, mRNA; actives raise or lower the signal
Outline: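 Readout: fluorescent reporter-transcript peaks resolved by capillary electrophoresis after RT-PCR. Cells were human HepG2 carrying transfected cis-promoter reporter constructs, dosed for 24 h. Gain or loss of signal was fitted against DMSO controls.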

Row | SMILES | outcome
27 | CNC(=C[N+](=O)[O-])NCCSCc1csc(CN(C)C)n1 | inactive
28 | CCCC(=O)OC/C=C(\C)CCC=C(C)C | inactive
29 | C/C=C(\C)C(=O)OCC/C=C\CC | inactive
30 | CC/C=C\CC/C=C/C(OCC)OCC | inactive
31 | C=CCOCC(CC)(CO)COCC=C | inactive
32 | CN1CCCC1 | inactive
33 | CCCCCCC1CCC(=O)O1 (stereo not given) | inactive
34 | O=[N+]([O-])c1ccccc1C(F)(F)F | inactive
35 | CCC(=O)OCc1ccc(OC)cc1 | inactive
36 | CCc1cc(C(N)=S)ccn1 | inactive
37 | CCC(C)=NO | inactive
38 | COc1cccc(OC)c1C(=O)O | inactive
39 | C=C1CC[C@H]2C[C@@H]1C2(C)C | inactive
40 | CCCCCC1CCCC(=O)O1 (stereo not given) | inactive
41 | COC(=O)[C@]1(C)CCC[C@@]2(C)[C@H]1CC=C1C=C(C(C)C)CC[C@@H]12 | inactive
42 | Cc1cc2nc3c(=O)[nH]c(=O)nc-3n(C[C@H](O)[C@H](O)[C@H](O)CO)c2cc1C | inactive
43 | Cc1cc(-n2nc3ccc(Cl)cc3n2)c(O)c(C(C)(C)C)c1 | inactive
44 | CCCCCCC1CCCC(=O)O1 (stereo not given) | inactive
45 | c1ccc(CNc2ncnc3nc[nH]c23)cc1 | inactive
46 | NC(=O)c1ccc(N)cc1 | inactive
47 | CC(C)(C)NC(=O)[C@@H]1CN(Cc2cccnc2)CCN1C[C@@H](O)C[C@@H](Cc1ccccc1)C(=O)N[C@H]1c2ccccc2C[C@H]1O | inactive
48 | Oc1cccc2ccccc12 | inactive
49 | Oc1ccc(Oc2ccccc2)cc1 | inactive
50 | CNC[C@H](O)[C@@H](O)[C@H](O)[C@H](O)CO | inactive
51 | CC[N+](CC)(CC(=O)Nc1c(C)cccc1C)Cc1ccccc1 (tested in a mixture with another compound) | inactive

Biological target: Signal transducer and activator of transcription 3 (Homo sapiens) (UniProt P40763)
Assay: ATG_STAT3_CIS: Attagene CIS-FACTORIAL HepG2 Assay for human Signal Transducer and Activator of Transcription 3 (STAT3) (AID 2282963)
Settings: HepG2, Attagene cis-factorial STAT3 reporter transcription; actives raise or lower the signal
Outline: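 Readout is reporter transcript quantified by RT-PCR and capillary electrophoresis, with 6-FAM primer extension and HpaI digestion. Total RNA is taken 24 h after dosing transiently transfected HepG2 carrying cis-regulated reporter units. Bidirectional fit against DMSO.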

Sequence of Signal transducer and activator of transcription 3 (Homo sapiens) (P40763 whole entry, looked up): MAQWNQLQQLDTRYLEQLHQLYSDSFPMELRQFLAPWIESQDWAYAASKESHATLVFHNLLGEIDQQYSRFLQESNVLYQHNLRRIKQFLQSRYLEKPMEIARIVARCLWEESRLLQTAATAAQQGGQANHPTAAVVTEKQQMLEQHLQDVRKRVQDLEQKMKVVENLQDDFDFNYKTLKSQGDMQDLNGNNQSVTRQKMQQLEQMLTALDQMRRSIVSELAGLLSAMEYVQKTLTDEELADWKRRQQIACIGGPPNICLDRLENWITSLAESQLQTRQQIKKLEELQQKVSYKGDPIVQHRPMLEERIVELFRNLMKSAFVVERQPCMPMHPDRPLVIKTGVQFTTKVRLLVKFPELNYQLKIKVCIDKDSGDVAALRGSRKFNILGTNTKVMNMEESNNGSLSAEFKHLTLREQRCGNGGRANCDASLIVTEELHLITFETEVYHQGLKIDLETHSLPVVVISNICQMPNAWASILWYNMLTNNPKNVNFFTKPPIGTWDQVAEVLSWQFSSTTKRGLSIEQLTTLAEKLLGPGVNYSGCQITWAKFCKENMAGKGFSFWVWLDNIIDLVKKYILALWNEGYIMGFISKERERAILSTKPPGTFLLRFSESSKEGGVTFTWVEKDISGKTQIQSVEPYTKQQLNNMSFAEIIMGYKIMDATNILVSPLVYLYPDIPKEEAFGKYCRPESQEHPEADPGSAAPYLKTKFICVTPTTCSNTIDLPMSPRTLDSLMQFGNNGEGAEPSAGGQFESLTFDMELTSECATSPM

Row | SMILES | outcome | AC50
52 | CNC(=C[N+](=O)[O-])NCCSCc1csc(CN(C)C)n1 | inactive | 
53 | O=C1CCCCCCCCCCCCCC1 | inactive | 
54 | CCCC(=O)OC/C=C(\C)CCC=C(C)C | inactive | 
55 | CCCCCCC(O)CCCCCCCCCCC(=O)OC (stereo not given) | inactive | 
56 | COC(=O)c1ccccc1 | inactive | 
57 | O=C(O)/C=C/C(=O)O | inactive | 
58 | O=S(=O)(O)c1cccc2ccccc12 | inactive | 
59 | C/C=C(\C)C(=O)OCC/C=C\CC | inactive | 
60 | CC/C=C\CC/C=C/C(OCC)OCC | inactive | 
61 | C=CCOCC(CC)(CO)COCC=C | inactive | 
62 | CN1CCCC1 | inactive | 
63 | CCO[Si](CCCN)(OCC)OCC | inactive | 
64 | CCCCCCC1CCC(=O)O1 (stereo not given) | inactive | 
65 | O=[N+]([O-])c1ccccc1C(F)(F)F | inactive | 
66 | CCC(=O)OCc1ccc(OC)cc1 | inactive | 
67 | CCc1cc(C(N)=S)ccn1 | inactive | 
68 | CCC(C)=NO | inactive | 
69 | COc1cccc(OC)c1C(=O)O | inactive | 
70 | C=C1CC[C@H]2C[C@@H]1C2(C)C | inactive | 
71 | CCCCCC1CCCC(=O)O1 (stereo not given) | inactive | 

Row | SMILES | outcome | AC50
72 | COC(=O)[C@]1(C)CCC[C@@]2(C)[C@H]1CC=C1C=C(C(C)C)CC[C@@H]12 | inactive | 
73 | Cc1cc2nc3c(=O)[nH]c(=O)nc-3n(C[C@H](O)[C@H](O)[C@H](O)CO)c2cc1C | inactive | 
74 | Cc1cc(-n2nc3ccc(Cl)cc3n2)c(O)c(C(C)(C)C)c1 | inactive | 
75 | O=C(OCc1ccccc1)c1ccccc1 | inactive | 
76 | CCCCCCC1CCCC(=O)O1 (stereo not given) | inactive | 
77 | c1ccc(CNc2ncnc3nc[nH]c23)cc1 | inactive | 
78 | NC(=O)c1ccc(N)cc1 | inactive | 
79 | CC(=O)Nc1c(I)c(NC(C)=O)c(I)c(C(=O)O)c1I | inactive | 
80 | CC(C)=CCOC(=O)c1ccccc1 | inactive | 
81 | CC(C)(C)NC(=O)[C@@H]1CN(Cc2cccnc2)CCN1C[C@@H](O)C[C@@H](Cc1ccccc1)C(=O)N[C@H]1c2ccccc2C[C@H]1O | inactive | 
82 | Oc1cccc2ccccc12 | inactive | 
83 | C=CN1CCCCCC1=O | inactive | 
84 | Oc1ccc(Oc2ccccc2)cc1 | inactive | 
85 | CC(=O)CCc1ccccc1 | inactive | 
86 | CNC[C@H](O)[C@@H](O)[C@H](O)[C@H](O)CO | inactive | 
87 | CN(C)c1ccc(C(c2ccccc2)c2ccc(N(C)C)cc2)cc1 | inactive | 
88 | c1ccc2c(c1)Oc1ccccc1S2 | inactive | 
89 | CCCCCC[C@@H](O)C/C=C\CCCCCCCC(=O)O |  | 160 µM (active)
90 | CC[N+](CC)(CC(=O)Nc1c(C)cccc1C)Cc1ccccc1 (tested in a mixture with another compound) | inactive | 
